The values below come from PubChem BioAssay (NCATS).

Assay [1] is described as follows: Quantitative High-Throughput drug screen in 47 multiple myeloma cell lines against the NCATS MIPE library collection: XG1_PLB cell viability assay (AID 1919866). Note: nearly all actives have a fitted effect of over 35% in size. The procedure, abridged: (§1)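 ATP-based luminescence (CellTiter-Glo, 5 min RT incubation) quantified surviving cells following two days' treatment with MIPE 4.0 agents at 37 °C, 5% CO2.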
Assay [2] in a line: Quantitative High-Throughput drug screen in 47 multiple myeloma cell lines against the NCATS MIPE library collection: VP6_DJ cell viability assay (AID 1919867). Note: nearly all actives have a fitted effect of over 40% in size. The procedure, abridged: as §1
Assay [3] can be described thus: Quantitative High-Throughput drug screen in 47 multiple myeloma cell lines against the NCATS MIPE library collection: UTMC2_PLB cell viability assay (AID 1919868). Note: nearly all actives have a fitted effect of over 55% in size. The note with it: CellTiter-Glo ATP luminescence, 48 h; viability (% of DMSO control): at 45.8 µM (top of the series). The gist of the method:
as §1
Background: ATP-based viability assays read luminescence as a measure of living cells.

Assay [4] can be described thus: Quantitative High-Throughput drug screen in 47 multiple myeloma cell lines against the NCATS MIPE library collection: PE2_PLB cell viability assay (AID 1919869). Note: nearly all actives have a fitted effect of over 35% in size. The procedure, abridged: as §1
A short description of assay [5]: Quantitative High-Throughput drug screen in 47 multiple myeloma cell lines against the NCATS MIPE library collection: PCM6_Riken cell viability assay (AID 1919870). Note: nearly all actives have a fitted effect of over 30% in size. The procedure, abridged: as §1
The nature of assay [6]: Quantitative High-Throughput drug screen in 47 multiple myeloma cell lines against the NCATS MIPE library collection: RPMI8226_ATCC cell viability assay (AID 1919871). Note: nearly all actives have a fitted effect of over 30% in size. The gist of the method:
as §1

Assay [7] in a line: Quantitative High-Throughput drug screen in 47 multiple myeloma cell lines against the NCATS MIPE library collection: OPM2_DSMZ cell viability assay (AID 1919872). Note: nearly all actives have a fitted effect of over 30% in size. The gist of the method: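 Inhibition of cell viability is measured here. Each line was plated at 500 cells per well, treated with MIPE 4.0 drugs, kept 48 hours at 37C, then assayed for ATP content by CellTiter-Glo luminescence.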

The nature of assay [8]: Quantitative High-Throughput drug screen in 47 multiple myeloma cell lines against the NCATS MIPE library collection: KMS11_JCRBsus cell viability assay (AID 1919873). Note: nearly all actives have a fitted effect of over 50% in size. The gist of the method: as §1
Assay [9] in a line: Quantitative High-Throughput drug screen in 47 multiple myeloma cell lines against the NCATS MIPE library collection: KMS28BM_JCRB cell viability assay (AID 1919874). Note: nearly all actives have a fitted effect of over 35% in size. The gist of the method:
as §1

Results filed as inconclusive are left out. The source made the active and inactive calls. Calls come from the whole dose curve; as a rule, active = well fitted cell-killing curve with a large enough effect; inconclusive = small, poorly fitted or top-dose-only effect, or effect the other way; inactive = no such curve, though single readings can be large or run the other way.
Potency is the fitted concentration of half-maximal effect.

Regarding `COC[C@H]1OC(=O)c2coc3c2[C@@]1(C)C1=C(C3=O)[C@@H]2CC[C@H](O)[C@@]2(C)C[C@@H]1OC(C)=O`, the Potency is 2090 nM (active) in assay [1]; 1870 nM (active) in [2]; 296 nM (active) in assay [3]; 743 nM (active) in assay [4]; 3720 nM (active) in [5]; 2960 nM (active) in [6]. Also, the Potency was 1870 nM (active) in [7], 1660 nM (active) in assay [8] and 9350 nM (active) in assay [9].
With `O=C(Nc1ccncc1)C(=O)c1cn(Cc2ccc(Cl)cc2)c2ccccc12`, the Potency in [1] is 6.6 nM (active); in assay [2], 23.5 nM (active); in [3] it was 13.2 nM (active); in [5] it was 5.9 nM (active); in assay [6], 418 nM (active); in assay [7], 105 nM (active). For the same compound, the Potency in assay [8] is 5.3 nM (active); in assay [9], 4.7 nM (active).
Take `O=c1[nH]c2ccc(Cl)cc2c(N[C@@H]2CN3CCC2CC3)c1-c1nc2ccccc2[nH]1`: the Potency is 264 nM (active) in assay [1]; 132 nM (active) in [2]; 74.3 nM (active) in assay [4]; 166 nM (active) in assay [5]; 5900 nM (active) in assay [6]; 5900 nM (active) in assay [7]. Besides, the figures for the Potency in assay [8] and in assay [9] were 235 nM (active) and 1320 nM (active), respectively.
On to `CC=C(C)C(=O)N[C@@H](c1ccccc1)[C@@H](O)C(=O)O[C@H]1C[C@@]2(O)[C@@H](OC(=O)c3ccccc3)[C@@H]3[C@]4(OC(C)=O)CO[C@@H]4C[C@H](O)[C@@]3(C)C(=O)[C@H](OC(C)=O)C(=C1C)C2(C)C`, for which the Potency entry in [1], in assay [2], in assay [4], in [5], in [6] and in assay [8] was “inactive” each time.
With `CC(C)(O)C(=O)Nc1ccc([N+](=O)[O-])c(C(F)(F)F)c1`, the Potency in [1] is 8330 nM (active); in assay [2] it was 8330 nM (active); in assay [4] it was 9350 nM (active); in assay [5], 8330 nM (active). Moreover, the Potency result in assay [6] and in [7] was “inactive” each time.
Turning to `CCOC(=O)c1cncn1[C@H](C)c1ccccc1`, the Potency entry in assay [1], in assay [2], in assay [4], in assay [5], in [6] and in assay [7] was “inactive” throughout. The Potency entry in [9] was “inactive”.
Take `CC(C)[C@]12O[C@@H]1[C@@H]1O[C@]13[C@]1(O[C@H]1C[C@@H]1C4=C(CC[C@@]13C)C(=O)OC4)[C@H]2O`: the Potency result in [1], in [2], in assay [4], in assay [5], in [6] and in [7] was “inactive” throughout. Also, the Potency entry in assay [8] and in [9] was “inactive” each time.
As to `CCN1CCN(C(=O)Cc2ccc(Nc3ncc(F)c(Nc4ccc(C(=O)Nc5ccccc5Cl)cc4)n3)cc2)CC1`, the Potency is 1180 nM (active) in [1]; 2640 nM (active) in [2]; 1320 nM (active) in assay [3]; 7430 nM (active) in assay [4]; 2960 nM (active) in [5]; 18700 nM (active) in [6]. The values for the Potency in assay [7], in assay [8] and in assay [9] were 6620 nM (active), 743 nM (active) and 1870 nM (active), respectively.
For the compound `CC[C@@]1(O)C(=O)OCc2c1cc1n(c2=O)Cc2cc3ccccc3nc2-1`, the Potency in [1] is 33.2 nM (active); in assay [2] it was 166 nM (active); in assay [4], 209 nM (active); in [5] it was 372 nM (active); in assay [6], 743 nM (active); in [7], 743 nM (active). For the same compound, the Potency in assay [8] was 418 nM (active); in assay [9], 105 nM (active).
Take `Cc1ccccc1-n1c(Cn2cnc3c(N)ncnc32)nc2cccc(C)c2c1=O`: the Potency is 209 nM (active) in assay [1]; 187 nM (active) in [2]; 296 nM (active) in assay [4]; 1660 nM (active) in assay [5]; 1050 nM (active) in [7]; 372 nM (active) in assay [9].
With `COc1ccc(N(C(=O)Oc2c(C)cccc2C)c2ccnc(Nc3ccc(N4CCN(C)CC4)cc3)n2)c(OC)c1`, the Potency was 296 nM (active) in assay [1]; 2960 nM (active) in assay [2]; 2640 nM (active) in assay [4]; 16600 nM (active) in assay [5]; 4180 nM (active) in assay [6]; 9350 nM (active) in assay [8]. The Potency in [9] is 7430 nM (active).
For the compound `Cc1c(C(=O)c2cccc3ccccc23)c2cccc3c2n1[C@H](CN1CCOCC1)CO3`, the Potency entry in [1], in assay [2] and in [5] was “inactive” throughout. Further, the Potency in assay [4], in assay [6], in assay [7], in assay [8] and in assay [9] was 23500 nM (active) in each case.
Regarding `N#C[C@H](O[C@@H]1O[C@H](CO[C@@H]2O[C@H](CO)[C@H](O)[C@H](O)[C@H]2O)[C@H](O)[C@H](O)[C@H]1O)c1ccccc1`, the Potency in assay [1] is 23500 nM (active); in assay [2], 18700 nM (active); in assay [4], 18700 nM (active); in [5], 18700 nM (active); in assay [6], 23500 nM (active); in assay [8] it was 7430 nM (active). Besides, the Potency in assay [9] is 18700 nM (active).
`COCC1(CO)C(=O)C2CCN1CC2` (centres undefined): the Potency is 20900 nM (active) in assay [1]; 4180 nM (active) in [2]; 2960 nM (active) in [4]; 20900 nM (active) in assay [5]; 20900 nM (active) in assay [6]; 11800 nM (active) in [7]. The Potency was 7430 nM (active) in [8] and 23500 nM (active) in assay [9].
In the case of `COc1cccc2c1[C@]13CCN(CC4CC4)[C@H](C2)[C@]1(OC)CCC(=O)C3`, the Potency entry in [1], in [4], in assay [5], in assay [7], in [8] and in assay [9] was “inactive” throughout. Besides, in assay [2], the Potency is 20900 nM (active).
`COc1ccc(C(=O)c2c(C)n(CCN3CCOCC3)c3cc(I)ccc23)cc1`: the Potency is 7430 nM (active) in [1]; 6620 nM (active) in [2]; 13200 nM (active) in [4]; 11800 nM (active) in assay [5]; 18700 nM (active) in [6]; 26400 nM (active) in assay [7]. Besides, the Potency in assay [8] is 23500 nM (active).
